Data reported in PubChem BioAssay AID1159580 (chemical genetic matrix, 2015).
The campaign covered roughly 5,500 compounds. About 2,000 (36%) were called active. Another 18% or so got no clear call; they are omitted. Cut-off read from the data, not from the text of the source: active = normalized growth mostly below about 0.91 (no sharp cut-off); inconclusive = no clear call, values can overlap the other calls; inactive = mostly above about 0.92. This is one part of the list.

Test: chemical genetic growth profiling, strain panel (AID 1159580);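 note: tested at 20 µM; growth read once vehicle control cultures reached saturation at 30 °C; 1 = growth at the plate median or of vehicle wells; lower values mean less growth of the strain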
Conditions: S. cerevisiae deletion strains, growth OD

Measured: normalized growth

CC12CCCCC1(Br)[N+](=O)N2[O-] (configuration not stated)
active: locus YAL026C, strain drs2, active compounds read low 0.899 | locus YER155C, strain BEM2 (second series), active compounds read low 0.853 | locus YLR262C, strain YPT6 (second series), active compounds read low 0.815
inactive: locus YAL021C, strain ccr4, active compounds read low 0.951 | locus YAL030W, strain snc1, active compounds read low 0.997 | locus YBL061C, strain skt5, active compounds read low 0.978 | locus YBR009C, strain hhf1, active compounds read low 0.939 | locus YBR023C, strain chs3, active compounds read low 0.976 | locus YBR171W, strain sec66, active compounds read low 0.964 | locus YBR231C, strain swc5, active compounds read low 0.992 | locus YBR279W, strain paf1, active compounds read low 0.972 | locus YCL011C, strain gbp2, active compounds read low 0.943 | locus YCL016C, strain dcc1, active compounds read low 0.951 | locus YCL069W, strain vba3, active compounds read low 0.986 | locus YCR088W, strain abp1, active compounds read low 0.983 | locus YDL005C, strain med2, active compounds read low 0.969 | locus YDL040C, strain nat1, active compounds read low 0.991 | locus YDR001C, strain nth1, active compounds read low 1.01 | locus YDR069C, strain doa4, active compounds read low 0.91 | locus YDR137W, strain rgp1, active compounds read low 0.857 | locus YDR159W, strain sac3, active compounds read low 0.995 | locus YDR195W, strain ref2 1.01 | locus YDR297W, strain sur2, active compounds read low 1 | locus YDR334W, strain swr1, active compounds read low 0.984 | locus YDR335W, strain msn5, active compounds read low 0.974 | locus YDR392W, strain spt3, active compounds read low 0.948 | locus YEL003W, strain gim4, active compounds read low 0.994 | locus YEL037C, strain rad23, active compounds read low 0.998 | locus YEL061C, strain CIN8 (second series), active compounds read low 0.993 | locus YER015W, strain faa2, active compounds read low 0.993 | locus YER016W, strain bim1, active compounds read low 0.999 | locus YER111C, strain swi4, active compounds read low 0.967 | locus YFR010W, strain ubp6, active compounds read low 0.922 | locus YGL167C, strain pmr1, active compounds read low 0.993 | locus YGL173C, strain kem1, active compounds read low 0.953 | locus YGL227W, strain vid30, active compounds read low 0.992 | locus YGL240W, strain doc1, active compounds read low 0.992 | locus YGL253W, strain hxk2, active compounds read low 0.989 | locus YHR013C, strain ard1, active compounds read low 0.919 | locus YHR027C, strain rpn1, active compounds read low 0.966 | locus YHR142W, strain chs7, active compounds read low 0.942 | locus YJL092W, strain hpr5, active compounds read low 0.989 | locus YJL095W, strain BCK1 (second series), active compounds read low 0.993 | locus YJL115W, strain asf1, active compounds read low 0.987 | locus YJL129C, strain trk1, active compounds read low 0.997 | locus YJL154C, strain vps35, active compounds read low 0.997 | locus YJL164C, strain tpk1, active compounds read low 0.951 | locus YJL166W, strain qcr8, active compounds read low 0.961 | locus YJL187C, strain SWE1, active compounds read low 0.986 | locus YKL160W, strain elf1, active compounds read low 0.944 | locus YKR026C, strain gcn3, active compounds read low 0.985 | locus YKR091W, strain srl3, active compounds read low 0.989 | locus YLL001W, strain dnm1, active compounds read low 0.967 | locus YLL026W, active compounds read low 0.991 | locus YLL041C, strain sdh2, active compounds read low 0.999 | locus YLR027C, strain aat2, active compounds read low 0.954 | locus YLR221C, strain rsa3, active compounds read low 0.927 | locus YLR258W, strain gsy2, active compounds read low 0.967 | locus YLR320W, strain mms22, active compounds read low 0.954 | locus YLR342W, strain FKS1, active compounds read low 0.946 | locus YLR357W, strain rsc2, active compounds read low 0.914 | locus YLR370C, strain arc18, active compounds read low 0.966 | locus YLR384C, strain iki3, active compounds read low 0.984 | locus YML120C, strain ndi1, active compounds read low 1 | locus YMR058W, strain fet3, active compounds read low 0.951 | locus YMR125W, strain sto1, active compounds read low 1.02 | locus YMR129W, active compounds read low 0.98 | locus YMR205C, strain PFK2, active compounds read low 0.995 | locus YMR231W, strain pep5, active compounds read low 0.997 | locus YNL071W, strain lat1, active compounds read low 0.946 | locus YNL209W, strain ssb2, active compounds read low 0.963 | locus YNL248C, strain rpa49, active compounds read low 0.954 | locus YNL322C, strain KRE1 (second series), active compounds read low 0.979 | locus YNR049C, strain mso1, active compounds read low 0.999 | locus YOR001W, strain rrp6, active compounds read low 0.958 | locus YOR070C, strain gyp1, active compounds read low 0.994 | locus YOR080W, strain dia2, active compounds read low 1 | locus YOR083W, strain WHI5, active compounds read low 0.895 | locus YOR106W, strain vam3, active compounds read low 0.884 | locus YOR265W, strain rbl2, active compounds read low 0.991 | locus YOR270C, strain vph1, active compounds read low 0.81 | locus YOR290C, strain snf2, active compounds read low 0.976 | locus YPL051W, strain arl3, active compounds read low 0.936 | locus YPL078C, strain atp4, active compounds read low 0.967 | locus YPL106C, strain sse1, active compounds read low 0.941 | locus YPL240C, strain hsp82, active compounds read low 0.978

O=C(Nc1cc(C(F)(F)F)cc(C(F)(F)F)c1)C(Cl)(Cl)Cl
inactive: locus YAR019C, strain CDC15, active compounds read low 0.964 | locus YBL105C, strain PKC1, active compounds read low 0.958 | locus YBR135W, strain CKS1, active compounds read low 0.962 | locus YBR136W, strain MEC1, active compounds read low 0.965 | locus YBR160W, strain CDC28, active compounds read low 0.969 | locus YDL017W, strain CDC7, active compounds read low 0.959 | locus YDL028C, strain MPS1, active compounds read low 0.966 | locus YDL101C, strain DUN1, active compounds read low 0.97 | locus YDL108W, strain KIN28, active compounds read low 0.957 | locus YDL132W, strain cdc53, active compounds read low 0.955 | locus YDL214C, strain PRR2, active compounds read low 0.919 | locus YDR052C, strain DBF4, active compounds read low 0.964 | locus YDR054C, strain cdc34, active compounds read low 0.948 | locus YDR226W, strain ADK1, active compounds read low 0.959 | locus YDR477W, strain SNF1, active compounds read low 0.921 | locus YER123W, strain YCK3, active compounds read low 0.878 | locus YER133W, strain GLC7, active compounds read low 0.918 | locus YFL009W, strain cdc4, active compounds read low 0.951 | locus YFL029C, strain CAK1, active compounds read low 0.962 | locus YFR003C, strain YPI1, active compounds read low 0.955 | locus YFR019W, strain FAB1, active compounds read low 0.957 | locus YFR028C, strain CDC14, active compounds read low 0.962 | locus YGR040W, strain KSS1, active compounds read low 0.929 | locus YGR052W, strain FMP48, active compounds read low 0.911 | locus YGR092W, strain DBF2, active compounds read low 0.879 | locus YHR079C, strain IRE1, active compounds read low 0.843 | locus YHR082C, strain KSP1, active compounds read low 0.932 | locus YHR205W, strain SCH9, active compounds read low 0.815 | locus YIL147C, strain SLN1, active compounds read low 0.96 | locus YJL095W, strain BCK1, active compounds read low 0.828 | locus YJL128C, strain PBS2, active compounds read low 0.883 | locus YJL157C, strain FAR1, active compounds read low 0.932 | locus YJR016C, strain ILV3, active compounds read low 0.956 | locus YJR066W, strain TOR1 (second series), active compounds read low 0.947 | locus YJR066W, strain TOR1, active compounds read low 0.955 | locus YKL048C, strain ELM1, active compounds read low 0.931 | locus YKL067W, strain YNK1, active compounds read low 0.932 | locus YKL101W, strain HSL1, active compounds read low 0.918 | locus YKL193C, strain SDS22, active compounds read low 0.95 | locus YKL203C, strain TOR2, active compounds read low 0.969 | locus YLR133W, strain CKI1, active compounds read low 0.934 | locus YLR403W, strain SFP1, active compounds read low 0.916 | locus YML070W, strain DAK1, active compounds read low 0.891 | locus YMR001C, strain CDC5, active compounds read low 0.963 | locus YMR205C, strain PFK2 (second series), active compounds read low 0.926 | locus YMR277W, strain FCP1, active compounds read low 0.956 | locus YNL006W, strain LST8, active compounds read low 0.974 | locus YNL020C, strain ARK1, active compounds read low 0.92 | locus YNL161W, strain CBK1, active compounds read low 0.957 | locus YNL183C, strain NPR1, active compounds read low 0.913 | locus YNL207W, strain RIO2, active compounds read low 0.955 | locus YNL222W, strain SSU72, active compounds read low 0.967 | locus YNL307C, strain MCK1 (second series), active compounds read low 0.869 | locus YOL078W, strain AVO1, active compounds read low 0.961 | locus YOL136C, strain PFK27, active compounds read low 0.89 | locus YOR061W, strain CKA2, active compounds read low 0.96 | locus YOR119C, strain RIO1, active compounds read low 1 | locus YOR231W, strain MKK1, active compounds read low 0.896 | locus YOR329C, strain SCD5, active compounds read low 0.959 | locus YPL031C, strain PHO85, active compounds read low 0.904 | locus YPL153C, strain RAD53, active compounds read low 0.889 | locus YPL204W, strain HRR25, active compounds read low 0.879 | locus YPL209C, strain IPL1, active compounds read low 0.964 | locus YPR025C, strain CCL1, active compounds read low 0.969 | locus YPR106W, strain ISR1, active compounds read low 0.958 | locus YPR111W, strain DBF20, active compounds read low 0.941 | strain NNK1, active compounds read low 0.96 | strain TSCII, active compounds read low 0.957
active: locus YHR030C, strain SLT2, active compounds read low 0.829 | locus YLR113W, strain HOG1, active compounds read low 0.853 | locus YPL256C, strain CLN2, active compounds read low 0.77
